# Screens (PubChem BioAssay)
# In the library only some 6% were active in any assay of this set; here they are far more common.
# TSHR agonist: activates the human thyroid stimulating hormone receptor | P16473 | HEK293-CNG-TSHR cells (CNG channel as cAMP sensor), membrane potential dye, cAMP | 0.48% of 73,000 active | Potency, µM (titrated, usually from 57.1 µM), inactives show at the top dose activation, usual class: activators; active = well fitted activation curve with a large enough effect in the main read-out, with a control signal flat, not every such curve was filed as active; inconclusive = small, poorly fitted or top-dose-only effect, or a change in a side signal; inactive = no such curve, though single readings can be large or run the other way; % of control where 0% means no effect;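 also: the control signal comes from parental cells without the receptor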
# Target sequence (P16473 whole entry, looked up): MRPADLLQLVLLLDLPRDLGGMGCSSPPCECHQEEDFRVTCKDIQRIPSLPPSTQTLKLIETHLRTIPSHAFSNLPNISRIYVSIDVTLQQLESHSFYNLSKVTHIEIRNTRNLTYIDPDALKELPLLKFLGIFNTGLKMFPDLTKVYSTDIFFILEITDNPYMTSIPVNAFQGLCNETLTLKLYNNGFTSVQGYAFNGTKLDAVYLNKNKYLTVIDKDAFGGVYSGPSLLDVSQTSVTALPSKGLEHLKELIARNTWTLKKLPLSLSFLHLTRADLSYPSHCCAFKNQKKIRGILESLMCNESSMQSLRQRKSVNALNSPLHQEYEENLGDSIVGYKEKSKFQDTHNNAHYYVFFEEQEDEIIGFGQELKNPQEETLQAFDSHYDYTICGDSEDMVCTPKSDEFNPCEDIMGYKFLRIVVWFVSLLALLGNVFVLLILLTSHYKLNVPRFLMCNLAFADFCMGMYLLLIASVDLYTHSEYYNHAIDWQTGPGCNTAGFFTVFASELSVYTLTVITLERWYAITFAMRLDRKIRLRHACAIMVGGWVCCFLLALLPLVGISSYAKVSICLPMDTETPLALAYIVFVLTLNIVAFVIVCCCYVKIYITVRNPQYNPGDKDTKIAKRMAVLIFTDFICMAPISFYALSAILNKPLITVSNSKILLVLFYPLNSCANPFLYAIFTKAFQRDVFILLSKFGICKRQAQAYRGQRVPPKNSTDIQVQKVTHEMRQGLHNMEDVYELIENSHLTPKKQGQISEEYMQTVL
#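 cAMP rise detected as CNG-channel membrane depolarization by fluorescent dye (emission 590 nm), 30 min after compound, following 60 min dye loading containing 100 uM RO 20-1724 at room temperature. Cells: TSHR/CNG HEK 293, with parental CNG HEK 293 as control.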
# CRE Fsk mod: alters forskolin-stimulated CRE reporter signaling in CHO cells; CHO CRE-bla reporter (cAMP response element driving beta-lactamase), forskolin EC10, beta-lactamase ratio; Potency, µM (titrated, usually from 38.2 µM), without a hit: at the highest dose activity change, negative = inhibition, usual class: activators; 2.5% of 71,000 active; AID 662; active = well fitted activation curve with a large enough effect in the signal ratio, with a control signal flat, not every such curve was filed as active; inconclusive = small, poorly fitted or top-dose-only effect, or effect the other way, or a change in a side signal; the % refers to the signal ratio; also: % of control where 0% means no effect
#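 qHTS titration format; CRE-bla CHO reporter; stimulus EC10 NKH 477, a water-soluble forskolin. Read: CCF4 460/530 nm ratio. Potency expressed as AC50 for activators or inhibitors.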
# ERK AVP block: inhibitors of vasopressin-stimulated ERK signaling pathway. Potency, µM (top dose mostly 57.5 µM), inactives show at the highest dose activity, negative = inhibition, usual class: inhibitors. 0.99% of 72,000 active. HEK293-V1b, vasopressin-stimulated pERK AlphaScreen. AID 995; also: % is scaled to controls: 0 for no effect and ±100 for the full control effect; nearly all actives have a fitted effect of over 55% in size
#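 Phosphorylated ERK1/2 detected via AlphaScreen bead proximity in lysates of V1b-expressing HEK293 cells given 25 nM vasopressin for 5 min after 30 min compound exposure (37 °C). AC50 from Hill equation; basal DMSO 0%, vasopressin 100%.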
# HEK293 cAMP cs: counter-screen for TSHR agonists: cAMP increase in parental HEK293. parental HEK293 CNG cAMP sensor, membrane potential fluorescence. Potency, µM (doses to about 57.1 µM), for inactives: at the highest dose activation, hits mostly activators. 2.5% of 73,000 active. AID 938; also: % of control where 0% means no effect; nearly all actives have a fitted effect of over 55% in size
#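 Parental HEK 293 cells stably expressing a cAMP-gated CNG channel were loaded with membrane potential dye containing 100 uM RO 20-1724 for 60 min. Compound added for 30 min; depolarization read as fluorescence intensity at 590 nm.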
# An asterisk follows results filed as active; ? = inconclusive; . = not tested or not shown; [ ] = another dose, or the depositor's remark. Unless noted, calls follow the shape of the dose curve; as a rule, active = well fitted curve in the direction sought with a large enough effect; inconclusive = small, poorly fitted or top-dose-only effect, or another doubt; inactive = no such curve, though single readings can be large; an effect the other way counts as inactive or inconclusive. Potency is read from the fitted curve at half-maximal effect.
SMILES,TSHR agonist,CRE Fsk mod,ERK AVP block,HEK293 cAMP cs
CCCC(c1nnnn1Cc1ccccc1)N1CCN(c2ccccc2OC)CC1 (centres undefined),?,-13%,-10%,10µM*
c1ccc(OCc2nn3c(-c4ccncc4)nnc3s2)cc1,24%,5%,2%,7%
CCc1cc2ccc(OC)cc2nc1SCC(=O)Nc1cc(C)on1,?,-7%,31%,?
CCOC(=O)NCCc1c(C)nc2c(c(C)nn2C(C)(C)C)c1C,.,5µM*,-19%,3%
Nc1c(Cl)cc(Cl)cc1Cl,-2%,4%,26%,21%
O=C(NC1CCCCC1)C(c1ccccc1)N(Cc1ccco1)C(=O)Cn1cnc2ccccc21 (centres undefined),?,?,-17%,20µM*
COc1ccc(-c2nnc3sc(CN4C(=O)c5ccccc5C4=O)nn23)cc1,16µM*,?,-12%,12%
CCc1nc(N)c(C#N)c(-c2ccco2)c1C,13%,10µM*,-7%,23%
COc1ccccc1-c1cc(-n2ccnc2)ncn1,?,?,-2%,32µM*
C[Si](C)(c1ccc(C(=O)O)cc1)c1ccc(C(=O)O)cc1,1%[11.4 µM],1%[7.6 µM],17%[11.5 µM],23%[11.4 µM]
COc1ccc(NC(=O)Cn2nnc(-c3ccccc3NC(=O)c3cccs3)n2)cc1,25µM*,?,3%,2%
CSc1nc(N2CCOCC2)c2c(c1C#N)CCCCC2,?,-1%,34%,25µM*
CCn1c(NC(=O)c2cccs2)nc2ccccc21,?,?,21%,16µM*
CCOCCn1c(SCCCc2ccccc2)nc2c1c(=O)[nH]c(=O)n2C,.,4%,2%,28%
CCCCN1CCCCC1C(=O)Nc1c(C)cc(C)cc1C (centres undefined),?,?,1%,20µM*
O=C1CCCN1CCCn1cnc2c([nH]c3ccc(F)cc32)c1=O,-2%,?,-3%,8%
N#Cc1nc(-c2ccco2)oc1N1CCCC1,7%,?,-25%,11%
COc1c(C)cccc1C(=O)Nc1cc(-c2nn3c(C)nnc3s2)ccc1C,10%,2.5µM*,.,1%
CC1CCC2C(=O)N3C(CCC(C)C3c3ccc(-c4ccco4)cc3)C(=O)N2C1c1ccc(-c2ccco2)cc1 (centres undefined),-3%[11.4 µM],.,35%[11.5 µM],6%[11.4 µM]
Cn1c(-c2ccc(Br)o2)nc2cc(Br)ccc21,?,?,?,16µM*
c1cncc(-c2cncnc2NC2CCNCC2)c1,4%,?,-19%,7%
COc1cc(-c2nc(S(=O)(=O)c3ccc(C)cc3)c(N3CCOCC3)o2)cc(OC)c1OC,8%,1µM*,-21%,-12%
O=C(Nc1cccc2ccccc12)OC1C=CS(=O)(=O)C1 (centres undefined),?,?,10µM*,32µM*
COc1ccc(CN(C)CC(=O)c2c(N)n(Cc3ccccc3)c(=O)n(C)c2=O)c(OC)c1,?,-7%,0%,?
CN1CCN(C(=O)c2nc3ccc(Cl)cc3[nH]2)CC1,5%,.,12%,11%
SMILES,TSHR agonist,CRE Fsk mod,ERK AVP block,HEK293 cAMP cs
Nc1c(C(=O)NCCN2CCOCC2)c2nc3ccccc3nc2n1-c1ccccc1,7%,?,15%,9%
CCC1CCc2c(sc3ncnc(N4CCOCC4)c23)C1 (centres undefined),?,18%,-17%,32µM*
COC(=O)N1CCC2(CCN(C(=O)Nc3ccc(OC)cc3)CC2)CC1,?,5%,8%,16µM*
CCC1CCc2c(sc(NC(=O)c3ccoc3C)c2C(N)=O)C1 (centres undefined),-3%,10µM*,-3%,-11%
Nc1nc(-c2ccc(Cl)cc2)nn1C(=O)c1cccnc1,-3%,-4%,-26%,1%
COc1ccc2nc(C)cc(N3CC(C)OC(C)C3)c2c1 (centres undefined),?,18%,-5%,16µM*
Cc1ccc(S(=O)(=O)N2CCC(C(=O)NC3CCCCCC3)CC2)cc1,15%[11.4 µM],?,-2%,2%[11.4 µM]
CC(C)(CO[C@H]1C[C@H]2CC[C@@]1(C)C2(C)C)[N+](=O)[O-],2%[11.4 µM],0%[7.6 µM],8%[11.5 µM],-2%[11.4 µM]
CCn1c(N2CCN(CC(=O)c3c(C)n(C)c4ccccc34)CC2)nc2c1c(=O)[nH]c(=O)n2C,5%,10µM*,-14%,-1%
Cc1nc2ccccc2nc1-c1ccc(N=[N+]([O-])c2ccc(-c3nc4ccccc4nc3C)cc2)cc1,0%[11.4 µM],-5%[7.6 µM],3%[11.5 µM],-11%[11.4 µM]
COc1ccc(-c2cc(C(F)F)n3ncc(C(=O)NCC4CCCO4)c3n2)cc1 (centres undefined),?,?,-9%,7.9µM*
O=C(Nc1cc(=O)c2ccccc2o1)N1CCOCC1,6%,?,-13%,-8%
COc1ccc(NC(=O)N2CC[C@@]3(CCCN(C(=O)c4cccn4C)C3)C2)cc1,1%,3%,8%,5%
CCOC(=O)CSc1nc2c(sc(=S)n2Cc2ccco2)c(=O)n1-c1ccccc1,?,?,?,1.3µM*
Cc1ccc(S(=O)(=O)N[C@@H](CCc2ccccc2)CC(=O)C(C)(C)C)cc1,16%[11.4 µM],.,4%[11.5 µM],16%[11.4 µM]
CCCCC(c1nnnn1C1CCCC1)N1CCN(C(=O)c2ccco2)CC1 (centres undefined),?,-1%,4%,?
O=C1c2ccccc2C(=O)N1Cc1nn2c(-c3ccc(Cl)cc3)nnc2s1,16%,?,-18%,18%
CC(C)[C@@H](CC(=O)N[C@@H]1CCCC[C@H]1C(=O)N[C@H](CC(=O)N[C@@H](CCC(=O)O)CC(=O)O)Cc1ccccc1)NC(=O)C[C@H](CO)NC(=O)[C@@H]1CCCC[C@H]1N,5%,?,.,-10%
CCCCn1c(NC(C)CC)nc2c1c(=O)[nH]c(=O)n2C (centres undefined),4%,10µM*,-24%,10%
COc1ccc(Oc2cn[nH]c2-c2ccc(O)cc2O)cc1,?,2%,-12%,2µM*
CC1(c2ccncc2)Nc2ccccc2-c2nc3ccccc3n21 (centres undefined),25µM*,-20%,7%,6%
Cc1cc(/C=N/n2cnnc2)c(C)n1-c1cccc(Cl)c1,25µM*,?,-26%,-1%
CC(C)NC[C@@H](O)COc1ccccc1-n1cccc1,15%,-17%,4%,26%
CCC(C)(C)NC(=O)C(c1ccc(C)o1)N(Cc1cccs1)C(=O)Cn1nnc2ccccc21 (centres undefined),?,-2%,-9%,16µM*
CCC(C)(C)n1nnnc1C(c1ccccn1)N1CCOCC1 (centres undefined),-9%,1%,5%,8%
SMILES,TSHR agonist,CRE Fsk mod,ERK AVP block,HEK293 cAMP cs
C=CCn1c(SCC(=O)c2ccccc2)nnc1-c1cc2ccccc2o1,?,-11%,?,32µM*
N=C1Sc2ccccc2C2=NCCCN12,0%,18%,-13%,3%
COc1ccc(OC2C=CC(C#Cc3ccc(F)cc3F)OC2CO)cc1 (centres undefined),?,.,-4%[11.5 µM],?
COc1ccccc1CNc1ccnc(-c2cccc(NS(C)(=O)=O)c2)n1,22%,?,-16%,15%
O=C(Nc1nc2ccc(Cl)cc2s1)c1ccc(Br)o1,-1%[11.4 µM],?,-9%,8%[11.4 µM]
COc1ccc(CN(Cc2cc3cc4c(cc3[nH]c2=O)OCO4)C(=O)NC2CCCCC2)cc1,18%,10µM*,?,23%
COc1ccccc1-c1noc(-c2ccccc2C(=O)Nc2ccccc2)n1,?,-20%,-3%,25µM*
